Measured values: PubChem BioAssay (Tox21)
Inconclusive results are not listed. Active and inactive are the calls of the source. Unless noted, the call rests on the fitted dose curve; in most records, active means well fitted curve in the direction sought with a large enough effect in the repeat runs; inconclusive means weak or mixed curves; inactive means no such curve, though single readings can be large; an effect the other way counts as inactive or inconclusive.

What was measured:
[1] = qHTS assay to identify small molecule agonists of the vitamin D receptor (VDR) signaling pathway - cell viability counter screen (AID 743224); further: series mostly up to about 63 µM; nearly all actives have a fitted effect of over 50% in size
Summary of the method: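 VDR-bla cells, 4 h after plating, exposed to compounds for 16 h at 37C; viability then read in the same wells as CellTiter-Glo luminescence after 30 min at room temperature, following the bla FRET read.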

[2] = qHTS assay to identify small molecule antagonists of the vitamin D receptor (VDR) signaling pathway - cell viability counter screen (AID 743225); further: nearly all actives have a fitted effect of over 50% in size
Summary of the method: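 Luminescent cell viability (CellTiter-Glo) in VDR-bla HEK 293T cells after 16 h compound exposure at 37C in the presence of 3 nM final 1-alpha,25-dihydroxy vitamin D3.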

[3] = qHTS assay to identify small molecule agonists of the NFkB signaling pathway (AID 1159509; active means well fitted curve in the direction sought with a large enough effect in the signal ratio in the repeat runs, not every such curve was filed as active; the % refers to the signal ratio; further: series mostly up to about 61 µM)
Summary of the method: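 ME-180 NFkB-bla, 2,000 cells/well, overnight plating; cpd pinned in DMSO, 5 h 37 C; B/G FRET substrate 1.5 h RT; ex 405, em 460/530 nm.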

[4] = qHTS assay to identify small molecule agonists of the NFkB signaling pathway - cell viability counter screen (AID 1159515; calls by dose curve; further: series mostly up to about 61 µM; nearly all actives have a fitted effect of over 55% in size)
Summary of the method: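 NFkB-bla ME-180 cells, 2,000/well, plated overnight at 37 C; compound added for 5 hr at 37 C. Viability read in the same wells as the bla reporter, by CellTiter-Glo luminescence after 30 min at room temperature.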

[5] = qHTS assay to identify small molecule agonists of the endoplasmic reticulum stress response signaling pathway (AID 1159516; active means well fitted activation curve with a large enough effect in the signal ratio in the repeat runs, not every such curve was filed as active; the % refers to the signal ratio)
Summary of the method: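 CellSensor ESRE-bla HeLa cells, 1,500 per well, plated overnight, then exposed to compounds for 5 hr at 37 C. Beta-lactamase reporter read with LiveBLAzer B/G FRET substrate after 2 hr at room temperature, 405 nm excitation, 460 and 530 nm emission.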

[6] = qHTS assay to identify small molecule antagonists of the retinoid-related orphan receptor gamma (ROR-gamma) signaling pathway - cell viability counter screen (AID 1159520); further: nearly all actives have a fitted effect of over 50% in size
Summary of the method: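 Tet-on ROR gamma CHO cells (1,000/well) were plated 4 hr, given compounds in DMSO for 2 hr at 37 C, then induced with 1 uM final doxycycline for 16 hr. Viability was read as ATP by CellTiter-Glo luminescence after 30 min.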

[7] = biological target: Nuclear receptor ROR-gamma (Homo sapiens) (UniProt P51449); experiment: qHTS assay to identify small molecule antagonists of the retinoid-related orphan receptor gamma (ROR-gamma) signaling pathway (AID 1159521;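 further: CHO cells with doxycycline inducible ROR-gamma driving an RORE luciferase reporter; top concentration of the series differs between compounds; nearly all actives have a fitted effect of over 50% in size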)
Summary of the method: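 CHO cells expressing RORγ under a TET-on promoter, luciferase under RORE control. Dox 1 uM final, 16 h; compounds added 2 h prior. Luminescence decrease measured.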

[8] = qHTS assay to identify small molecule agonists of the AP-1 signaling pathway - cell viability counter screen (AID 1159525; calls by dose curve; further: nearly all actives have a fitted effect of over 55% in size)
Summary of the method: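 ME-180 AP-1-bla, 2500 cells/well, Opti-MEM + 0.5% dialyzed FBS; overnight 37 °C; cpd 15-pt titration, 5 h 37 °C; CellTiter-Glo 30 min RT; luminescence read; normalised to TOAB and DMSO controls.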

[9] = qHTS assay to identify small molecule agonists of the AP-1 signaling pathway (AID 1159526; calls by dose curve)
[10] = qHTS assay to identify small molecule agonists of the RXR signaling pathway - cell viability counter screen (AID 1159529)
Summary of the method: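 Same-well viability check after the LiveBLAzer FRET read: CellTiter-Glo added, luminescence measured after 30 min at room temperature. Reporter HEK 293T cells had been treated with compounds for 16 hr following a 5 hr preincubation.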

[11] = qHTS assay to identify small molecule antagonists of the retinoid acid receptor (RAR) signaling pathway - cell viability counter screen (AID 1159551); further: nearly all actives have a fitted effect of over 35% in size
Summary of the method: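 C3RL4 RARE-luciferase cells, 1,000/well, incubated overnight, then dosed with compound plus 1 uM retinol (final). After 6 hr at 37 C, viability read by CellTiter-Glo ATP luminescence following 30 min at room temperature.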

[12] = qHTS assay to identify small molecule antagonists of the retinoic acid receptor (RAR) signaling pathway (AID 1159552; further: nearly all actives have a fitted effect of over 50% in size)
Summary of the method: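 Readout: luciferase luminescence, 30 min post-reagent at RT. Setup: C3RL4 RARE reporter cells, compounds plus retinol 1 uM final, 6 hr incubation at 37 C and 5% CO2.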

[13] = qHTS assay to identify small molecule agonists of the retinoic acid receptor (RAR) signaling pathway (AID 1159553); further: potency means the concentration at half of the fitted maximal effect
Summary of the method: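 C3RL4 RARE-luciferase cells were seeded at 1,000/well and grown overnight at 37 C, then exposed to compounds for 6 hr at 37 C, 5% CO2. Luciferase reagent was added and luminescence was read after 30 min at room temperature.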

[14] = qHTS assay to identify small molecule agonists of the endoplasmic reticulum stress response signaling pathway - cell viability counter screen (AID 1159517; calls by dose curve)
Summary of the method: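 CellTiter-Glo was added to wells already read for beta-lactamase FRET, and luminescence was recorded 30 min later. Cells: ESRE-bla HeLa, 1,500 per well, compound exposure 5 hr at 37 C.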

[15] = biological target: Retinoic acid receptor RXR-alpha (Homo sapiens) (UniProt P19793); experiment: qHTS assay to identify small molecule agonists of the RXR signaling pathway (AID 1159527; calls by dose curve; further: nearly all actives have a fitted effect of over 35% in size)
Retinoic acid receptor RXR-alpha (Homo sapiens), sequence (P19793 whole entry, looked up): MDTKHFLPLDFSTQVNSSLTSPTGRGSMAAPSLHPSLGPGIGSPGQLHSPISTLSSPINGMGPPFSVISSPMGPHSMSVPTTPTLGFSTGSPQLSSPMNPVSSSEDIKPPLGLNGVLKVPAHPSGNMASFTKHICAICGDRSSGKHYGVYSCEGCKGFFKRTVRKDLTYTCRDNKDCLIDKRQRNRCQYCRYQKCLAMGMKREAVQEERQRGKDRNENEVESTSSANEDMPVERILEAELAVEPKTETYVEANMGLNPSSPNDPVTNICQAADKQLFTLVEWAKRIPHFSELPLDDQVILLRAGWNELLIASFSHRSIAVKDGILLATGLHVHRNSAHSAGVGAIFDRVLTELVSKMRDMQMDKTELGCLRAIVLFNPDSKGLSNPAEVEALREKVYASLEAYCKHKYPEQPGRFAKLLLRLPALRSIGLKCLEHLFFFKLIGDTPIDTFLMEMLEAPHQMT
Summary of the method: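 Beta-lactamase reporter assay, agonist format. Engineered HEK 293T line, charcoal-stripped FBS at 2%, overnight (16 hr) exposure, fluorescence at 460 and 530 nm after 405 nm excitation.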

[16] = qHTS assay to identify small molecule antagonists of the estrogen related receptor (ERR) signaling pathway - cell viability counter screen (AID 1224818); further: series mostly up to about 46 µM
Summary of the method: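 ERR cells, 2,000 per well, compound added after 6 h and incubated 17.5 h at 37 C. Viability read by CellTiter-Fluor fluorescence after a further 30 min at 37 C.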

[17] = qHTS assay to identify small molecule antagonists of the estrogen related receptor (ERR) signaling pathway (AID 1224819)
Summary of the method: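 ERR reporter cell line (NTP) plated at 2,000 cells/well, settled 6 h at 37C/5% CO2, then exposed to LOPAC compounds for 18 h at 37C. One-Glo luciferase luminescence read after 30 min at room temperature.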

[18] = system: estrogen-related receptor alpha (ERRalpha) with PGC-1alpha coactivator, human; experiment: qHTS assay to identify small molecule antagonists of the estrogen related receptor signaling pathway with the pleiotropic PPARgamma coactivator (PGC) (AID 1224821; calls by dose curve)
Summary of the method: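 Luminescent read-out (One-Glo, 30 min at room temperature) following 18 h treatment of PGC/ERR cells at 37 C with compounds delivered in DMSO. Cells had settled 6 h at 37 C/5% CO2 before dosing.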

[19] = qHTS assay to identify small molecule antagonists of the estrogen related receptor signaling pathway with the pleiotropic PPARgamma coactivator (PGC) cell viability counter screen (AID 1224822; further: series mostly up to about 46 µM)
Summary of the method: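 PGC/ERR cells rested 6 h, then compound-treated 17.5 h at 37 C. CellTiter-Fluor added for 30 min at 37 C, viability measured by fluorescence intensity.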

Measured: Potency

C=CCCC
not listed: [13] | [14] | [15] | [16] | [17] | [18] | [19]
inactive: all other assays above

N#CCCCC(C#N)CCC#N (stereo unspecified)
not listed: [14] | [15] | [16] | [17] | [18] | [19]
inactive: all other assays above

Cc1ccc(NC=O)c(C)c1
not listed: [12] | [13] | [14] | [15] | [16] | [17] | [18] | [19]
inactive: all other assays above

CC/C=C\CCO
inactive: [1] | [2] | [4] | [5] | [14] | [6] | [9] | [10] | [11]

O=C(OCCCCCOC(=O)c1ccccc1)c1ccccc1
not listed: [13] | [14] | [15] | [16] | [17] | [18] | [19]
inactive: all other assays above

O=Cc1ccc([N+](=O)[O-])cc1
active: [13] 19.4 µM
not listed: [9] | [10] | [14] | [16] | [17] | [18] | [19]
inactive: all other assays above

O=C(Nc1ccccc1)c1cc([N+](=O)[O-])ccc1Cl
not listed: [8] | [12] | [13] | [14] | [15]
inactive: all other assays above

CCCCCCCCCCCCSCCOCCO
not listed: [8] | [14] | [15] | [16] | [17] | [18] | [19]
inactive: all other assays above

CCCC1CCCC(=O)O1 (stereo unspecified)
not listed: [2] | [7] | [14] | [15] | [16] | [17] | [18] | [19]
inactive: all other assays above

CCCCCC1CCC(=O)O1 (stereo unspecified)
inactive: [1] | [3] | [4] | [5] | [6] | [9] | [10] | [11]

OCCCO
not listed: [13] | [14] | [15] | [16] | [17] | [18] | [19]
inactive: all other assays above
